Reference: PubChem BioAssay (Tox21)
Records with an inconclusive call do not appear. Activity calls are given as the source filed them. Unless noted, the call rests on the fitted dose curve.

Assays:
[1] = Nuclear factor erythroid 2-related factor 2/antioxidant responsive element (Nrf2/ARE) small molecule agonists: qHTS cell viability counter screen in human keratinocytes (AID 1919968; active means well fitted curve in the direction sought with a large enough effect in the repeat runs; an effect the other way counts as inactive or inconclusive; further: nearly all actives have a fitted effect of over 55% in size; further: potency means the concentration at half of the fitted maximal effect)
Summary of the method: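 KeratinoSens cells (HaCaT keratinocytes stably carrying an ARE-luciferase reporter) were seeded at 1,500 cells/well and rested 5 h at 37 C/5% CO2. They were then exposed to compounds in DMSO for 23 h. Viability was read by CellTiter-Fluor fluorescence after 1 h.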

[2] = Nuclear factor erythroid 2-related factor 2/antioxidant responsive element (Nrf2/ARE) small molecule agonists: luciferase reporter gene qHTS assay in human keratinocytes (AID 1919969); further: nearly all actives have a fitted effect of over 35% in size; further: potency means the concentration at half of the fitted maximal effect
[3] = target: Gonadotropin-releasing hormone receptor (Homo sapiens) (UniProt P30968); assay: Human gonadotropin-releasing hormone receptor (GnRHR) small molecule agonists, calcium flux assay in GnRHR-HEK293 cells (AID 1920063); further: nearly all actives have a fitted effect of over 35% in size
Summary of the method: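 HEK293 cells stably expressing human GnRHR were plated 18 h at 37 °C, loaded with calcium dye 1 h at 37 °C, then given compound in agonist mode; fluorescence (Ex/Em 480/540) read kinetically for 3 min at 1 s intervals.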

[4] = target: KiSS-1 receptor (Homo sapiens) (UniProt Q969F8); assay: Human kisspeptin (KISS1R) small molecule agonists, calcium flux assay in KISS1R-HEK293 cells (AID 1920064; active means well fitted curve in the direction sought with a large enough effect in the repeat runs; an effect the other way counts as inactive or inconclusive)
Summary of the method: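 HEK293 cells stably expressing human KISS1R were plated 18 h at 37 °C, loaded with calcium dye for 1 h at 37 °C, then given compound by pin tool. Fluorescence (Ex/Em 480/540) was read kinetically for 3 min.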

[5] = G protein-coupled receptor (GPCR) small molecule agonists, calcium flux assay: HEK293 wild type cell line counter screen (AID 1920065)
Summary of the method: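 Cells were plated and cultured 18 h at 37 C/5% CO2, then loaded with calcium dye for 1 h at 37 C. Compounds in DMSO were pin-transferred in agonist mode, and fluorescence (Ex/Em 480/540) was read kinetically for 3 min at 1 s intervals.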

[6] = p53 small molecule agonists, cell-based qHTS assay with human liver microsomes: qHTS cell viability counter screen (AID 1963579); further: nearly all actives have a fitted effect of over 45% in size; further: potency means the concentration at half of the fitted maximal effect
Summary of the method: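 p53RE-bla cells, 4,000/well, dosed 5 hours after plating, with human liver microsomes (0.5 mg/mL final) plus NADPH (0.5 mg/mL final), 16 hours at 37 C. Viability read as CellTiter-Glo luminescence after 30 min at room temperature.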

[7] = p53 small molecule agonists, cell-based qHTS assay with rat liver microsomes: qHTS cell viability counter screen (AID 1963580); further: nearly all actives have a fitted effect of over 45% in size; further: potency means the concentration at half of the fitted maximal effect
Summary of the method: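 p53RE-bla HCT-116 cells (4,000/well) rested 5 h at 37 C, then given Tox21 compounds in DMSO with rat liver microsomes (0.5 mg/mL final) plus NADPH (0.5 mg/mL final) for 16 h at 37 C. Viability read by CellTiter-Glo luminescence after 30 min at room temperature.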

[8] = p53 small molecule agonists, cell-based qHTS assay: qHTS cell viability counter screen (AID 1963581); further: nearly all actives have a fitted effect of over 45% in size; further: potency means the concentration at half of the fitted maximal effect
Summary of the method: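 p53RE-bla HCT-116 cells were exposed to compounds for 16 h at 37 C; after the beta-lactamase FRET read in the same wells, CellTiter-Glo was added and luminescence (intracellular ATP) read after 30 min at room temperature.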

[9] = target: 5-hydroxytryptamine receptor 2A (Homo sapiens) (UniProt P28223); assay: 5-hydroxytryptamine receptor 2A (HTR2A) small molecule antagonists, cell-based qHTS assay (AID 1963586); further: nearly all actives have a fitted effect of over 45% in size; further: potency means the concentration at half of the fitted maximal effect
Summary of the method: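 Antagonist-mode intracellular calcium assay: DOI (4 nM) added after 5 min compound pre-incubation at room temperature to dye-loaded HTR2A-CHO cells. Fluorescence followed for 3 min, sampled every second.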

[10] = target: 5-hydroxytryptamine receptor 2A (Homo sapiens) (UniProt P28223); assay: 5-hydroxytryptamine receptor 2A (HTR2A) small molecule agonists, cell-based qHTS assay (AID 1963587); further: nearly all actives have a fitted effect of over 30% in size; further: potency means the concentration at half of the fitted maximal effect
Summary of the method: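 HTR2A-CHO cells, plated 18 h at 37 C/5% CO2, dye-loaded 1 h at 37 C; compounds in DMSO added by pin tool (agonist mode). Intracellular calcium flux read as kinetic fluorescence on FDSS over 2 min at 1 s intervals.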

[11] = target: Muscarinic acetylcholine receptor M1 (Homo sapiens) (UniProt P11229); assay: Cholinergic receptor muscarinic 1 (CHRM1) small molecule agonists, cell-based qHTS assay (AID 1963589); further: nearly all actives have a fitted effect of over 35% in size
Summary of the method: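 CHO cells stably expressing human CHRM1, seeded 18 h at 37 C/5% CO2, dye-loaded 1 h at 37 C, then given compound in agonist mode; intracellular calcium fluorescence read kinetically at 1 s intervals. Fifteen concentrations, three independent runs.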

[12] = cAMP Responsive Elements (CRE) small molecule agonists, cell-based qHTS assay (AID 1963590)
Summary of the method: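 CRE-bla HEK 293T cells in DMEM with 10% dialyzed FBS, NEAA, pyruvate and 25 mM HEPES were plated 18 h at 37 C/5% CO2, then exposed to compounds in DMSO for 3 h before LiveBLAzer B/G FRET substrate addition.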

[13] = cAMP Responsive Elements (CRE) small molecule antagonists, cell-based qHTS assay (AID 1963591; active means well fitted inhibition curve with a large enough effect in the signal ratio in the repeat runs, not every such curve was filed as active; the % refers to the signal ratio)
Summary of the method: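 CRE-bla HEK293T cells were plated 18 h at 37 °C/5% CO2, pinned with compound in DMSO, then stimulated with NKH477 at 0.25 uM final for 3 h. LiveBLAzer B/G FRET substrate was added and plates incubated 2 h at room temperature.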

[14] = target: Beta-2 adrenergic receptor (Homo sapiens) (UniProt P07550); assay: Adrenergic beta2 receptor (ADRB2) small molecule antagonists, cell-based qHTS assay (AID 1963592); further: nearly all actives have a fitted effect of over 50% in size; further: potency means the concentration at half of the fitted maximal effect
Summary of the method: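 Cells (CHO, stable ADRB2 overexpression) incubated 18-20hr at 37C; compounds added from DMSO; agonist mix (1nM isoproterenol, 100uM IBMX, 25uM Ro-20-1724) added; 0.5hr RT; d2-cAMP and anti-cAMP-cryptate added; 1hr RT; 665/615 nm read.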

[15] = target: D(2) dopamine receptor (Homo sapiens) (UniProt P14416); assay: Dopamine D2 receptor (DRD2) small molecule agonists, cell-based qHTS assay (AID 1963594); further: nearly all actives have a fitted effect of over 35% in size
Summary of the method: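 HEK293 cells stably expressing DRD2 were cultured 24 h at 37 C, then given Ro20-1724 (0.1 mM final) and compounds for 10 min at room temperature. NKH477 (200nM) was then added for 30 min. cAMP was read by HTRF.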

[16] = target: D(2) dopamine receptor (Homo sapiens) (UniProt P14416); assay: Dopamine D2 receptor (DRD2) small molecule antagonists, cell-based qHTS assay (AID 1963595; active means well fitted inhibition curve with a large enough effect in the signal ratio in the repeat runs, with a control signal flat; the % refers to the signal ratio; further: potency means the concentration at half of the fitted maximal effect)
Summary of the method: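 Stable D2 receptor HEK293 line, 24 h after seeding. Compound preincubated 10 min, then quinpirole (12 nM) with forskolin analogue NKH477 (200 nM), 30 min, room temperature. Detection by time-resolved FRET of cAMP.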

[17] = target: Muscarinic acetylcholine receptor M1 (Homo sapiens) (UniProt P11229); assay: Cholinergic receptor muscarinic 1 (CHRM1) small molecule antagonists, cell-based qHTS assay (AID 1963588); further: nearly all actives have a fitted effect of over 40% in size; further: potency means the concentration at half of the fitted maximal effect
Summary of the method: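 CHRM1-CHO calcium-flux assay, antagonist mode. Cells were seeded 18 h, dye-loaded 1 h at 37 C and given compound for 5 min at RT, then acetylcholine was added at 50nM. FDSS fluorescence was read 3 min; 15 concentrations, three runs.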

[18] = target: Beta-2 adrenergic receptor (Homo sapiens) (UniProt P07550); assay: Adrenergic beta2 receptor (ADRB2) small molecule agonists, cell-based qHTS assay (AID 1963593);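 further: CHO cells stably overexpressing human ADRB2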
Summary of the method: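 CHO cells stably over-expressing ADRB2 were plated overnight at 37C, then dosed with compounds plus a stimulation mix containing 100uM IBMX and 25uM Ro-20-1724 for 0.5hr at room temperature. cAMP was measured by HTRF competition, 1hr.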

Measured: Potency

D(2) dopamine receptor (Homo sapiens), sequence (P14416 whole entry, looked up): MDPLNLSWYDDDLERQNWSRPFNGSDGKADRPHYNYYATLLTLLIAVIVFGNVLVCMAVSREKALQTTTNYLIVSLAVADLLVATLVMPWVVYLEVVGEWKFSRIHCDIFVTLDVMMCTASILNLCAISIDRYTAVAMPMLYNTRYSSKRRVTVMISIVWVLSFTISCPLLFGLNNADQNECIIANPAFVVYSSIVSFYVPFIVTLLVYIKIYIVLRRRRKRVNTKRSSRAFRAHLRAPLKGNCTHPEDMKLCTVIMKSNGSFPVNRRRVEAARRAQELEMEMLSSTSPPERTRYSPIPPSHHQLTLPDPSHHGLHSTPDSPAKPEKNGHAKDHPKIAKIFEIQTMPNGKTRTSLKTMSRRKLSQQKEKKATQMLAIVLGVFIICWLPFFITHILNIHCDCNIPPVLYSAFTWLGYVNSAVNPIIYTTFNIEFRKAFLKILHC
5-hydroxytryptamine receptor 2A (Homo sapiens), sequence (P28223 whole entry, looked up): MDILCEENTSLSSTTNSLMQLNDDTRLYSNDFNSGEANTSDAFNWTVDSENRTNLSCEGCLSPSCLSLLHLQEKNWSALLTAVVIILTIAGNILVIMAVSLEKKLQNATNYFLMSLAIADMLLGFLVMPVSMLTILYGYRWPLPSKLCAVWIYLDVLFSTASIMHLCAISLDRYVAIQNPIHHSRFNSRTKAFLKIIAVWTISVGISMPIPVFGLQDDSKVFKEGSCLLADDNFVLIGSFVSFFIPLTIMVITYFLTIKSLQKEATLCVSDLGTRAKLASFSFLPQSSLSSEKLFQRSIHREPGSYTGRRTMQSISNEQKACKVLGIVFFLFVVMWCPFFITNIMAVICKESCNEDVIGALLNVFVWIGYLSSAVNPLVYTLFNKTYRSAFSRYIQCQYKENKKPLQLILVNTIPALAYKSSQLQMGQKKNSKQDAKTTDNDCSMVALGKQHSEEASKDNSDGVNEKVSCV
Gonadotropin-releasing hormone receptor (Homo sapiens), sequence (P30968 whole entry, looked up): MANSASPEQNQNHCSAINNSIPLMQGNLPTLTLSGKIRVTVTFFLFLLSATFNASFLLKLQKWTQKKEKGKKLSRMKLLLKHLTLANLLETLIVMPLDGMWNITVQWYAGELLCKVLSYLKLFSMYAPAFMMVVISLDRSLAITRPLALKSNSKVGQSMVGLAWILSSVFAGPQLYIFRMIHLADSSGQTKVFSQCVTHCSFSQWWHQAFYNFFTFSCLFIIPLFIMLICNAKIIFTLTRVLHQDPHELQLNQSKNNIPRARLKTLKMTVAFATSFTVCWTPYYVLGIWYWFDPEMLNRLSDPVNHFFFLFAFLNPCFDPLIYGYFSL
Muscarinic acetylcholine receptor M1 (Homo sapiens), sequence (P11229 whole entry, looked up): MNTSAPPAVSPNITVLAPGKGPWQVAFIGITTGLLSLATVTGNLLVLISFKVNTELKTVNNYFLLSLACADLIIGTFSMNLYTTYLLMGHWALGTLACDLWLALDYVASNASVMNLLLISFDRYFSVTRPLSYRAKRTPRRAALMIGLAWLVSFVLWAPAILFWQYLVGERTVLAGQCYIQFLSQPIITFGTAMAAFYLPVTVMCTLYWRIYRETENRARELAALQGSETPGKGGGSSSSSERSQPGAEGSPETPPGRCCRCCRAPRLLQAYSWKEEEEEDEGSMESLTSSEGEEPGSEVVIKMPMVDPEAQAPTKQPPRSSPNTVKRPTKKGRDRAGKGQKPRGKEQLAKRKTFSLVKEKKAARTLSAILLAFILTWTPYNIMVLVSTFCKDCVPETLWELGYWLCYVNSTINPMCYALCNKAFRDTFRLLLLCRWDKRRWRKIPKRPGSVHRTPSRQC
Beta-2 adrenergic receptor (Homo sapiens), sequence (P07550 whole entry, looked up): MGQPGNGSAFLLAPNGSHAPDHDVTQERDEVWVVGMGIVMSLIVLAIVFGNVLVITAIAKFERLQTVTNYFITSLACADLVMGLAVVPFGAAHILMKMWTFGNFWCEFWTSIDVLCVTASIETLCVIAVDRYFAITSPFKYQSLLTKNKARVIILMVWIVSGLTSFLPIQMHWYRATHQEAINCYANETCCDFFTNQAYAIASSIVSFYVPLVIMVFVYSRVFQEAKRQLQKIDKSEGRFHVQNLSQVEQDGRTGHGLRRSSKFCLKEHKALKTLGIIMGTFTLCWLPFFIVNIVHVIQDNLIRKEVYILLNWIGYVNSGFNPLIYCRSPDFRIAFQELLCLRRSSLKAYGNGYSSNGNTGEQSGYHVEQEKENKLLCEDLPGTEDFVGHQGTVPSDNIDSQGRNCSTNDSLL
KiSS-1 receptor (Homo sapiens), sequence (Q969F8 whole entry, looked up): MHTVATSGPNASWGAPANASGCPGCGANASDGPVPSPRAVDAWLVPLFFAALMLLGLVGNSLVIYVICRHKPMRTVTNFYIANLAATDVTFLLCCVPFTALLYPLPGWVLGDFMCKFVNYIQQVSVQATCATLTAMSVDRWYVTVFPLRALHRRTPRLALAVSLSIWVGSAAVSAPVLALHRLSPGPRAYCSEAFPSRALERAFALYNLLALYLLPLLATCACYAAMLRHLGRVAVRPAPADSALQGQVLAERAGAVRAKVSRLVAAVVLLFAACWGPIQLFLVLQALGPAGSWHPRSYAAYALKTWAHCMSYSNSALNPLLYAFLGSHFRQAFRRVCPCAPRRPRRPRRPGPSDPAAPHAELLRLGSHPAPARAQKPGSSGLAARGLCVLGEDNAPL

CCC(C)N (stereo unspecified)
not listed: [17] | [18]
inactive: all other assays above

CCOC(=O)C1=NN(c2ccccc2)C(=O)C1
not listed: [17] | [18]
inactive: all other assays above

CN(C)CCN(C)CCO
active: [9] 9.4 µM
not listed: [12] | [14] | [16]
inactive: all other assays above

CC[N+](C)(CC)CCOC(=O)C1c2ccccc2Oc2ccccc21
not listed: [17] | [18]
inactive: all other assays above

C1COCO1
not listed: [17]
inactive: all other assays above

NC(=O)c1ccccc1
not listed: [11] | [15]
inactive: all other assays above

C[C@@H](O)[C@H]1C(=O)N2C(C(=O)O)=C(S[C@@H]3CN[C@H](CNS(N)(=O)=O)C3)[C@H](C)[C@H]12
not listed: [12] | [13] | [14] | [18]
inactive: all other assays above

CC(C)(C)C1CCCCC1=O (stereo unspecified)
not listed: [13] | [15] | [17] | [18]
inactive: all other assays above

O=c1oc2cc(O)ccc2c2oc3cc(O)ccc3c12
active: [2] 29.4 µM
not listed: [12] | [13] | [14] | [15] | [16] | [17] | [18]
inactive: all other assays above

Cn1cnc2c(=O)[nH]c(N)nc21
not listed: [15] | [17]
inactive: all other assays above

CCCCCCCC/C=C\CCCCCCCC(=O)OCC
not listed: [11] | [12] | [18]
inactive: all other assays above

CO/N=C1\CN(c2nc3c(cc2F)c(=O)c(C(=O)O)cn3C2CC2)CC1CN (stereo unspecified)
not listed: [12] | [14] | [18]
inactive: all other assays above

C=CC(=C)CCCC(C)(C)OC(C)=O
not listed: [12] | [13]
inactive: all other assays above

CC[N+](CC)(CC(=O)Nc1c(C)cccc1C)Cc1ccccc1 (tested in a mixture with another compound)
not listed: [11] | [14] | [16] | [18]
inactive: all other assays above

Oc1cc2ccccc2c2ccccc12
active: [1] 13.7 µM | [6] 10.2 µM | [7] 6.46 µM | [8] 10.2 µM | [16] 30.6 µM
not listed: [12] | [13] | [15] | [18]
inactive: all other assays above

CO[C@]12C[C@@H](COC(=O)c3cncc(Br)c3)CN(C)[C@@H]1Cc1cn(C)c3cccc2c13
active: [9] 0.0729 µM | [10] 0.0849 µM | [17] 8.18 µM | [14] 13.3 µM | [16] 26.6 µM
not listed: [11] | [18]
inactive: all other assays above

COC(=O)CCS
not listed: [15] | [17] | [18]
inactive: all other assays above
